What was measured:
Test in all cases: DAPPL (digital affinity profiling via proximity ligation, sequencing); 10 mM Tris-HCl pH 7.5, 50 mM NaCl, 1 mM DTT, 4% glycerol, room temperature, 30 min; GST-TFs on glutathione beads, 16-mer random dsDNA library, 0.1% formaldehyde crosslink after washing; high values mean tight binding
[1] = biological target: T1, FLI1 (Homo sapiens, UniProt Q01543 1-452); details: protein: recombinant; tags: N-terminal GST; dsDNA, one strand shown
T1 sequence: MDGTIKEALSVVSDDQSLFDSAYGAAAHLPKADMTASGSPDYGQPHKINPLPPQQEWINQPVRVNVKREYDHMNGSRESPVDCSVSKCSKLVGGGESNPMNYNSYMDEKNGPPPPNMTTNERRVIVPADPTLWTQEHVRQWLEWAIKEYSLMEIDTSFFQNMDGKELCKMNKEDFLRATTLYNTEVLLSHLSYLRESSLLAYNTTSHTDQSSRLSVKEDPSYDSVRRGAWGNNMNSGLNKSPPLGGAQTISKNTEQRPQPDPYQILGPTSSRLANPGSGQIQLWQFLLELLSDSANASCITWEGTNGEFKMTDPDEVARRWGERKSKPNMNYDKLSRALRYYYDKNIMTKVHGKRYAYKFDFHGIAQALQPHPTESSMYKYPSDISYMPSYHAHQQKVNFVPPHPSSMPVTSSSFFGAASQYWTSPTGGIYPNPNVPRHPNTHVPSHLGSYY
In short: (§1)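 Pools of DNA-barcoded human transcription factors, expressed in yeast as GST fusions on glutathione beads and combined with a tag-only sample, were incubated with 200 nmole of a 16-mer random double-stranded DNA library. Incubation took 30 min at room temperature in Tris/NaCl/DTT/glycerol buffer and was followed by washing, 0.1% formaldehyde crosslinking, proximity ligation (BsaI/T4 ligase, 1 h, 37 °C), PCR amplification and sequencing on an Illumina NextSeq500. Binding signal is the ratio of a hexamer's read frequency for a factor to its frequency for the tag-only sample.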

[2] = biological target: T2, ELK1 (Homo sapiens, UniProt P19419 1-428); details: protein: recombinant; tags: N-terminal GST; dsDNA, one strand shown
T2 sequence: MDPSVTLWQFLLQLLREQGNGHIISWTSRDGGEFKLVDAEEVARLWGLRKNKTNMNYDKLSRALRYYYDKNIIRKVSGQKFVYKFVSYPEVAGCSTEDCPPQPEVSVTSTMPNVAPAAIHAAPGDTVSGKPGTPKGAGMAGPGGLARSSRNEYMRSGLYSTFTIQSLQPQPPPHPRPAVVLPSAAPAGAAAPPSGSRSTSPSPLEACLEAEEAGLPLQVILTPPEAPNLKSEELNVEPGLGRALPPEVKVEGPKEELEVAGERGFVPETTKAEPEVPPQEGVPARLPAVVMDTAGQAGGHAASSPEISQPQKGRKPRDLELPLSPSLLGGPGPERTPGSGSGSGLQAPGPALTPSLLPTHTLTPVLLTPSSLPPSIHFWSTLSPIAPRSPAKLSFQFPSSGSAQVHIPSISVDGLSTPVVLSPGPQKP
In short: as §1

[3] = biological target: T3, GABPA (Homo sapiens, UniProt Q06546 1-454); details: protein: recombinant; tags: N-terminal GST; dsDNA, one strand shown
T3 sequence: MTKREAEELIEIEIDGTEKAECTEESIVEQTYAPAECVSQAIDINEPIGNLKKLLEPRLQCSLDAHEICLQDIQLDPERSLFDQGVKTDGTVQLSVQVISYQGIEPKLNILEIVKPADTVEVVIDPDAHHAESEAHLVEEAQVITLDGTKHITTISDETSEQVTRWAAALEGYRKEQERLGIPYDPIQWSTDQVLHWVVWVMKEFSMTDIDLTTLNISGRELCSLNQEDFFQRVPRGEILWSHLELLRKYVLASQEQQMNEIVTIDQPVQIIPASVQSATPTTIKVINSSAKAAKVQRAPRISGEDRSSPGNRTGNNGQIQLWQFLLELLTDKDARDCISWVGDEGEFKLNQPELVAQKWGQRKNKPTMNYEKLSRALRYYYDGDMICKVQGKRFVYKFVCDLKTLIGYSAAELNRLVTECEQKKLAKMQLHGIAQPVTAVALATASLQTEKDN
In short: as §1

[4] = biological target: T4, ERG (Homo sapiens, UniProt P11308 1-479); details: protein: recombinant; tags: N-terminal GST; dsDNA, one strand shown
T4 sequence: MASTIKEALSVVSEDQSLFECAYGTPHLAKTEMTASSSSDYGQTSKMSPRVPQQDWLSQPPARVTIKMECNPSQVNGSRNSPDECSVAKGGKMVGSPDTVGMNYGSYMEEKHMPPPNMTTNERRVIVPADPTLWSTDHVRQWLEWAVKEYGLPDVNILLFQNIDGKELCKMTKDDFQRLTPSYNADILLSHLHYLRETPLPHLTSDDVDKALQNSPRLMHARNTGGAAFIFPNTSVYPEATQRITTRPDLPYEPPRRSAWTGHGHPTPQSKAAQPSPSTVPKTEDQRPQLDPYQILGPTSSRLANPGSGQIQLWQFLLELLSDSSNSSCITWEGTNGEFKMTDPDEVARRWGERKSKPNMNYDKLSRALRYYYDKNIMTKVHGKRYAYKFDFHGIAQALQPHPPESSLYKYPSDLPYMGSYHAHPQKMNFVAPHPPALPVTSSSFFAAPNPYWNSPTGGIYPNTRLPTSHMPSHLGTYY
In short: as §1

[5] = biological target: ELF1 (Homo sapiens, UniProt P32519 1-619); details: protein: recombinant; tags: N-terminal GST; dsDNA, one strand shown
ELF1, sequence (P32519 whole entry): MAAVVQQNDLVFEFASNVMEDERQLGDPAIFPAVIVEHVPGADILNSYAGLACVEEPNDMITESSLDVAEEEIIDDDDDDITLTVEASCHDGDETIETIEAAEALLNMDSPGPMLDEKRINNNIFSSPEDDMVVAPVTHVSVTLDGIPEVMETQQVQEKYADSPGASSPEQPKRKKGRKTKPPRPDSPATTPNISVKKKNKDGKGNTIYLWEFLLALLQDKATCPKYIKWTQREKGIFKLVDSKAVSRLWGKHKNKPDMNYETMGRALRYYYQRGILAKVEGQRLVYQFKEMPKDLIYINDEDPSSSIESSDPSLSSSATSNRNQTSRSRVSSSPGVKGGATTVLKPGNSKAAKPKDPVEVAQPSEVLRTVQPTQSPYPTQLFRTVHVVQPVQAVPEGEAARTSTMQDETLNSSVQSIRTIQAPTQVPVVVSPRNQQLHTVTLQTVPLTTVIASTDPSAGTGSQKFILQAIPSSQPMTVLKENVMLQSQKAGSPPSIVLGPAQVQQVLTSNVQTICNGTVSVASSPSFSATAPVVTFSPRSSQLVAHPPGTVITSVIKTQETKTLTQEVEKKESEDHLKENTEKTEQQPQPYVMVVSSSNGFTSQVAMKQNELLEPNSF
In short: as §1

[6] = biological target: T5, EHF (Homo sapiens, UniProt Q9NZC4 1-300); details: protein: recombinant; tags: N-terminal GST; dsDNA, one strand shown
T5 sequence: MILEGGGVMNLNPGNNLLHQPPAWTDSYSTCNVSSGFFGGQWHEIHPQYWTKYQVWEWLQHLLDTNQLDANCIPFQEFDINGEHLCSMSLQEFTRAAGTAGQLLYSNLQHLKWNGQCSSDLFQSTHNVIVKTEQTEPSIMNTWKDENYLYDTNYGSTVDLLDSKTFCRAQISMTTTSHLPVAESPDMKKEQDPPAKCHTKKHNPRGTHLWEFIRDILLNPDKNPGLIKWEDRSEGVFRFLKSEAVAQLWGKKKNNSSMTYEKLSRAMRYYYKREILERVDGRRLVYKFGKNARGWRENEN
In short: as §1

[7] = biological target: SPI1 (Homo sapiens, UniProt P17947 1-270); details: protein: recombinant; tags: N-terminal GST; dsDNA, one strand shown
In short: as §1

[8] = biological target: SPIB (Homo sapiens, UniProt Q01892 1-262); details: protein: recombinant; tags: N-terminal GST; dsDNA, one strand shown
SPIB, sequence (Q01892 whole entry): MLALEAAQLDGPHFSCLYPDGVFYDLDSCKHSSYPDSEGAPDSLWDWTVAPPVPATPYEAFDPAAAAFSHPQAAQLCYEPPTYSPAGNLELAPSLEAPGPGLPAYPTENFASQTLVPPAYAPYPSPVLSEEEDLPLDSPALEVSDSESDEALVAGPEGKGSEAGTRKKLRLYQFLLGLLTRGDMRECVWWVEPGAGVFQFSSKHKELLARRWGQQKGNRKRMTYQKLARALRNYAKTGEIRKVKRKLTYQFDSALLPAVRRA
In short: as §1

[9] = biological target: T6, ELK3 (Homo sapiens, UniProt P41970 1-407); details: protein: recombinant; tags: N-terminal GST; dsDNA, one strand shown
T6 sequence: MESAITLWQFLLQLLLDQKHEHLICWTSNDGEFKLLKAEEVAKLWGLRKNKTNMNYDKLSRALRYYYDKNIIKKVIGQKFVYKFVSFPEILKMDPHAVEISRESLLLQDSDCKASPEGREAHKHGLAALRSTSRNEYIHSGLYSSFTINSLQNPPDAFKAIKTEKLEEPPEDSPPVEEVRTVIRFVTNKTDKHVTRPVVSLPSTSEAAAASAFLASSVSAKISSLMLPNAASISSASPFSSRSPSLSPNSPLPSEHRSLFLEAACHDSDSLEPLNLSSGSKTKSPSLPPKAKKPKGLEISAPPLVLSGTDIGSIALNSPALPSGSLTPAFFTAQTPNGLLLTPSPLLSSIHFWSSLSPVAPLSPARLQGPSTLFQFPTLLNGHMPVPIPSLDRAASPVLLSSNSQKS
In short: as §1

[10] = biological target: T7, FEV (Homo sapiens, UniProt Q99581 1-238); details: protein: recombinant; tags: N-terminal GST; dsDNA, one strand shown
T7 sequence: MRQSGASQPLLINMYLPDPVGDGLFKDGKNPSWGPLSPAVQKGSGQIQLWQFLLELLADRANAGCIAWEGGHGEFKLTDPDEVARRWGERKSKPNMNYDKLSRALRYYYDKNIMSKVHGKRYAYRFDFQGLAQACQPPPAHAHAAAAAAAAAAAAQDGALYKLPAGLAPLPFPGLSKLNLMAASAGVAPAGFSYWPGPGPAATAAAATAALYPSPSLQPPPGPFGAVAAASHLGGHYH
In short: as §1

[11] = biological target: ETV5 (Homo sapiens, UniProt P41161 1-510); details: protein: recombinant; tags: N-terminal GST; dsDNA, one strand shown
ETV5, sequence (P41161 whole entry): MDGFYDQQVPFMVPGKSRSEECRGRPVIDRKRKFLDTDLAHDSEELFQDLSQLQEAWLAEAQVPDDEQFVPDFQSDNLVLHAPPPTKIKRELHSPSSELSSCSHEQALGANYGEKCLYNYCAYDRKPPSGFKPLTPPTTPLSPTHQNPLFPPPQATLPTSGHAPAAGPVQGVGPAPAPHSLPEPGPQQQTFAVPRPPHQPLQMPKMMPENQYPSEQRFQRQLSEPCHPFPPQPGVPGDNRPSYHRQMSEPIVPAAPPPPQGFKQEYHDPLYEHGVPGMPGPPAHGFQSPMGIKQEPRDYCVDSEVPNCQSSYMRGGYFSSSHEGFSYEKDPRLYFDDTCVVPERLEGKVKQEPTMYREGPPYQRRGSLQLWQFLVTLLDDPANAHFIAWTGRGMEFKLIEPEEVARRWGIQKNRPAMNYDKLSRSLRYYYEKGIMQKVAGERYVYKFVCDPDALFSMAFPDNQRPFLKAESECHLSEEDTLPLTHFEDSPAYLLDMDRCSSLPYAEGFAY
In short: as §1

[12] = biological target: HSF1 (Homo sapiens, UniProt Q00613 1-529); details: protein: recombinant; tags: N-terminal GST; chain copies: 3; dsDNA, one strand shown
HSF1, sequence (Q00613 whole entry): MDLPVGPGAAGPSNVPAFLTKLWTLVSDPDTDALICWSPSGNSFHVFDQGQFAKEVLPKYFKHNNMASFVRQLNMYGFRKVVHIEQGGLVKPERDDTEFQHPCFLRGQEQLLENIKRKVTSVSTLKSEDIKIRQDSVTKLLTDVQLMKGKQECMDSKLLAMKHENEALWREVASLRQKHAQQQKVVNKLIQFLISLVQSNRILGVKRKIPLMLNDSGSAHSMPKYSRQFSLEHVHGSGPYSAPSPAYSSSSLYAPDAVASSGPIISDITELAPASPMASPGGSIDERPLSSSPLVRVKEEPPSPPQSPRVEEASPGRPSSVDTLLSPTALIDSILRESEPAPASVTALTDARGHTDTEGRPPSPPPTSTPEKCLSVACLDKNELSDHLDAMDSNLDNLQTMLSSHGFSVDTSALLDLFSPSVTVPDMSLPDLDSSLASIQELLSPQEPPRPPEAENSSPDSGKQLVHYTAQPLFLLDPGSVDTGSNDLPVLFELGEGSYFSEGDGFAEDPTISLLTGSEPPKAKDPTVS
In short: as §1

[13] = biological target: T8, SPIC (Homo sapiens, UniProt Q8N5J4 1-248); details: protein: recombinant; tags: N-terminal GST; dsDNA, one strand shown
T8 sequence: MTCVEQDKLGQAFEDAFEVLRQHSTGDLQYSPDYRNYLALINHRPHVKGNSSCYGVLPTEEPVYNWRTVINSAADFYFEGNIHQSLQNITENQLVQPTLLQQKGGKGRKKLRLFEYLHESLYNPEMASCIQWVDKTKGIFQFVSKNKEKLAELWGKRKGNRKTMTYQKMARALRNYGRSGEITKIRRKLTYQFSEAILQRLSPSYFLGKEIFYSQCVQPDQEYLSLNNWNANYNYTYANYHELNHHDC
In short: as §1

[14] = biological target: ELF4 (Homo sapiens, UniProt Q99607 1-663); details: protein: recombinant; tags: N-terminal GST; dsDNA, one strand shown
ELF4, sequence (Q99607 whole entry): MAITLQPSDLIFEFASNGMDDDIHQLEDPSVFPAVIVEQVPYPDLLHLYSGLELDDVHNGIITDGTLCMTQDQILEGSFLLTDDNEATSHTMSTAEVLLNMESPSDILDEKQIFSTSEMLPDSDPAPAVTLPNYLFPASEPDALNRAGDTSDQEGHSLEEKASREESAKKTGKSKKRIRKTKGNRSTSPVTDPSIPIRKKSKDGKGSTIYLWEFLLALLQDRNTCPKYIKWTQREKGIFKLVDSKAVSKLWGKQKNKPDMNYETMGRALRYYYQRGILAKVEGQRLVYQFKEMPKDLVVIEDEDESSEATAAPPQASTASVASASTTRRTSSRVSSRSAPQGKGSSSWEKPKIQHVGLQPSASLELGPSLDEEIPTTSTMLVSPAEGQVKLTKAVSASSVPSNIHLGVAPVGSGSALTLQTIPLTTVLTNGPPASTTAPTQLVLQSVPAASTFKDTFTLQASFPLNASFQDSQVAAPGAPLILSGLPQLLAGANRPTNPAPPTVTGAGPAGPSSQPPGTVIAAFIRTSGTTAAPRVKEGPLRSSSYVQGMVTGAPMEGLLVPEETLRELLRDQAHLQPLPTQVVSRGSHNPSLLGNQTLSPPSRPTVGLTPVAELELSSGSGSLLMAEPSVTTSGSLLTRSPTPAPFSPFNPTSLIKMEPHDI
In short: as §1

[15] = biological target: T9, ELK4 (Homo sapiens, UniProt P28324-2 1-405); details: protein: recombinant; tags: N-terminal GST; dsDNA, one strand shown
T9 sequence: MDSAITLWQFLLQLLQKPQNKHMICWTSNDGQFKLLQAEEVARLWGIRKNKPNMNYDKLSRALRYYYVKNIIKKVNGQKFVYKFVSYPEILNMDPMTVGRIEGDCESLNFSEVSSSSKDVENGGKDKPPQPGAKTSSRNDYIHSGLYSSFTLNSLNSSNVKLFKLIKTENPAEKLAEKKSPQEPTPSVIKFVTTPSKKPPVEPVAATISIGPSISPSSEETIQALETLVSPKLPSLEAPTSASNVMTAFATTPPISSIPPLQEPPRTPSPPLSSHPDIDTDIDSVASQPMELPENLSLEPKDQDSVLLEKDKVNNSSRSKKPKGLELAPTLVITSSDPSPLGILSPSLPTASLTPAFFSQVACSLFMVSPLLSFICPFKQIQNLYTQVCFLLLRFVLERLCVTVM
In short: as §1

[16] = biological target: T10, ETV2 (Homo sapiens, UniProt O00321 1-342); details: protein: recombinant; tags: N-terminal GST; dsDNA, one strand shown
T10 sequence: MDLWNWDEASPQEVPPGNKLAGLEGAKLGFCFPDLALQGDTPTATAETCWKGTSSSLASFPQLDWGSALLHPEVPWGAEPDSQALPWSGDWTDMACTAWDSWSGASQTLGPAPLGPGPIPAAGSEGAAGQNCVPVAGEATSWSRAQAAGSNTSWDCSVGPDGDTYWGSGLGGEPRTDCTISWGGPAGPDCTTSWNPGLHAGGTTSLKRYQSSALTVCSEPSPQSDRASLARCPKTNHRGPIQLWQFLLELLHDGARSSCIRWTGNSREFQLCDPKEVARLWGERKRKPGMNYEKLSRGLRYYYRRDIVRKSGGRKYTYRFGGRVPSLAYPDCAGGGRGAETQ
In short: as §1

[17] = biological target: T11, ELF3 (Homo sapiens, UniProt P78545 1-371); details: protein: recombinant; tags: N-terminal GST; dsDNA, one strand shown
T11 sequence: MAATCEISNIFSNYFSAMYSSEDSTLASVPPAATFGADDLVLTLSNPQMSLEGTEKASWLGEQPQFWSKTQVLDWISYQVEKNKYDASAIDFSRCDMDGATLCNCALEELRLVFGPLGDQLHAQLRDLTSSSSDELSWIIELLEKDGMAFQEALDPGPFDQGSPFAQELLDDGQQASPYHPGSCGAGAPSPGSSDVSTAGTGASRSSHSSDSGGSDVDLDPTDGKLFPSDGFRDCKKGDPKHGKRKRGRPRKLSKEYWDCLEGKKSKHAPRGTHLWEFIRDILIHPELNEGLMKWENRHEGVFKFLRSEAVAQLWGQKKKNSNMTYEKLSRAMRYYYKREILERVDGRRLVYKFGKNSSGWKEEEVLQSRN
In short: as §1

[18] = biological target: CRX (Homo sapiens, UniProt O43186 1-299); details: protein: recombinant; tags: N-terminal GST; dsDNA, one strand shown
CRX, sequence (O43186 whole entry): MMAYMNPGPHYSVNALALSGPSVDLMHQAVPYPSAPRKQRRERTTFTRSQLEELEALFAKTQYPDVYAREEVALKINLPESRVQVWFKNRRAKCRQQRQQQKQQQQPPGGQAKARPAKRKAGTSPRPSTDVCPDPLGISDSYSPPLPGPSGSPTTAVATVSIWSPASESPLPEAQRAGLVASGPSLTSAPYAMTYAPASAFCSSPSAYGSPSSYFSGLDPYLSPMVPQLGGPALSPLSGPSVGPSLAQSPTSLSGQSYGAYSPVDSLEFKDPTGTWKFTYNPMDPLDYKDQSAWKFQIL
In short: as §1

[19] = biological target: ETV1 (Homo sapiens, UniProt P50549 1-477); details: protein: recombinant; tags: N-terminal GST; dsDNA, one strand shown
ETV1, sequence (P50549 whole entry): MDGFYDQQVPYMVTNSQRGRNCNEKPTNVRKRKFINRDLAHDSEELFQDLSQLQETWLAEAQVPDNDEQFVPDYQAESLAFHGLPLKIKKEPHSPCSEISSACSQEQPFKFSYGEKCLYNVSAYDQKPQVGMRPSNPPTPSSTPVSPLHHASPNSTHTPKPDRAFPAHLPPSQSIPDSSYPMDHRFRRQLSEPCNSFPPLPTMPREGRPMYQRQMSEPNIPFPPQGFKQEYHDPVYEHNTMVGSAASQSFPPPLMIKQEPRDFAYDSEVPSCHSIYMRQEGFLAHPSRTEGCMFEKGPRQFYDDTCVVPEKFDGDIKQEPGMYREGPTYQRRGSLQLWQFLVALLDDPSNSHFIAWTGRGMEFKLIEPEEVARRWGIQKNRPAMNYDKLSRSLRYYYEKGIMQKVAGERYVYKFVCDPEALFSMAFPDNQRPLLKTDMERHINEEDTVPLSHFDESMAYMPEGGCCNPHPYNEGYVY
In short: as §1

AACTGG
binding signal [1]: 1.22 fold enrichment (6-mer frequency, TF over GST control) | binding signal [2]: 1.22 fold enrichment (6-mer frequency, TF over GST control) | binding signal [3]: 1.29 fold enrichment (6-mer frequency, TF over GST control) | binding signal [4]: 1.31 fold enrichment (6-mer frequency, TF over GST control) | binding signal [5]: 1.27 fold enrichment (6-mer frequency, TF over GST control) | binding signal [6]: 1.17 fold enrichment (6-mer frequency, TF over GST control) | binding signal [7]: 1.31 fold enrichment (6-mer frequency, TF over GST control) | binding signal [8]: 1.25 fold enrichment (6-mer frequency, TF over GST control) | binding signal [9]: 1.28 fold enrichment (6-mer frequency, TF over GST control) | binding signal [10]: 1.12 fold enrichment (6-mer frequency, TF over GST control) | binding signal [11]: 1.21 fold enrichment (6-mer frequency, TF over GST control) | binding signal [12]: 1.25 fold enrichment (6-mer frequency, TF over GST control) | binding signal [13]: 1.38 fold enrichment (6-mer frequency, TF over GST control) | binding signal [14]: 1.25 fold enrichment (6-mer frequency, TF over GST control) | binding signal [15]: 1.27 fold enrichment (6-mer frequency, TF over GST control) | binding signal [16]: 1.31 fold enrichment (6-mer frequency, TF over GST control) | binding signal [17]: 1.17 fold enrichment (6-mer frequency, TF over GST control) | binding signal [18]: 1.16 fold enrichment (6-mer frequency, TF over GST control) | binding signal [19]: 1.14 fold enrichment (6-mer frequency, TF over GST control)

— paper PMC7862700, “An all-to-all approach to the identification of sequence-specific readers for epigenetic DNA modifications on cytosine”
